The values below come from PubChem BioAssay (Tox21).

Molecules are shown by their SMILES. “And” between values parts separate entries of the source, which are not always exact repeats. Identical values can stand only once. Records with an inconclusive call do not appear. A structure can be active in one record and inactive in another. The source made the active and inactive calls. Unless noted, calls come from the whole dose curve.

The nature of test [1]: Nuclear factor erythroid 2-related factor 2/antioxidant responsive element (Nrf2/ARE) small molecule agonists: qHTS cell viability counter screen in human keratinocytes (AID 1919968; active = well fitted curve in the direction sought with a large enough effect in the repeat runs; an effect the other way counts as inactive or inconclusive; note: nearly all actives have a fitted effect of over 55% in size). The gist of the method: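 Cytotoxicity was multiplexed with the Nrf2/ARE luciferase assay in the same wells. Stably transfected HaCaT keratinocytes were treated with test compounds for 23 h at 37 C. Cell viability was then measured by CellTiter-Fluor fluorescence.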
(In qHTS, concentration-response curves come from the screen itself.)

A short description of test [2]: Nuclear factor erythroid 2-related factor 2/antioxidant responsive element (Nrf2/ARE) small molecule agonists: luciferase reporter gene qHTS assay in human keratinocytes (AID 1919969). Note: nearly all actives have a fitted effect of over 35% in size. Note: potency is the fitted concentration of half-maximal effect.
In test [3] the target is Gonadotropin-releasing hormone receptor (Homo sapiens) (UniProt P30968). Kind of test: Human gonadotropin-releasing hormone receptor (GnRHR) small molecule agonists, calcium flux assay in GnRHR-HEK293 cells (AID 1920063). Note: nearly all actives have a fitted effect of over 35% in size. The gist of the method:
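Agonist activity was measured as intracellular calcium flux in HEK293 cells engineered to stably express human GnRHR. After dye loading for 1 hour at 37 C, compounds in DMSO were added and fluorescence was followed for 3 minutes.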

Test [4] concerns the target KiSS-1 receptor (Homo sapiens) (UniProt Q969F8). The test is described as follows: Human kisspeptin (KISS1R) small molecule agonists, calcium flux assay in KISS1R-HEK293 cells (AID 1920064; active = well fitted curve in the direction sought with a large enough effect in the repeat runs; an effect the other way counts as inactive or inconclusive). The gist of the method: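 Agonist activity is monitored as intracellular calcium rise in engineered HEK293 cells carrying human KISS1R. Cells are dye-loaded for 1 h at 37 C before compound addition, and fluorescence is recorded for 3 min.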
On the technique in general: Calcium flux is commonly read through the fluorescence of an indicator in the cells.

Test [5] in a line: G protein-coupled receptor (GPCR) small molecule agonists, calcium flux assay: HEK293 wild type cell line counter screen (AID 1920065). Put shortly:
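Seed cells, incubate 18 h (37 C, 5% CO2); add calcium dye, 1 h at 37 C; pin-transfer compounds, ATP control or DMSO; read fluorescence 480/540 nm each second for 3 min.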

The nature of test [6]: p53 small molecule agonists, cell-based qHTS assay with human liver microsomes: qHTS cell viability counter screen (AID 1963579). Note: nearly all actives have a fitted effect of over 45% in size. The gist of the method: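 In this multiplexed counter screen, the reporter plates were subsequently treated with CellTiter-Glo so that cell viability, reflected by luminescence, could be recorded for p53RE-bla cells dosed 16 h with compounds under microsomal activation (HLM and NADPH).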

Test [7] in a line: p53 small molecule agonists, cell-based qHTS assay with rat liver microsomes: qHTS cell viability counter screen (AID 1963580). Note: nearly all actives have a fitted effect of over 45% in size. The gist of the method: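 Luminescent ATP readout (CellTiter-Glo, 30 min at room temperature) reports viability of p53RE-bla HCT-116 cells after 16 h at 37 C with test compounds under metabolic activation by rat liver microsomes and NADPH at 0.5 mg/mL final each.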

Test [8] in a line: p53 small molecule agonists, cell-based qHTS assay: qHTS cell viability counter screen (AID 1963581). Note: nearly all actives have a fitted effect of over 45% in size. The gist of the method:
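Viability was counter-screened in parallel with the p53 agonist reporter by measuring intracellular ATP luminescence in the same HCT-116 p53RE-bla wells after 16 h compound treatment at 37 C.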

For test [9], the target named is 5-hydroxytryptamine receptor 2A (Homo sapiens) (UniProt P28223). Kind of test: 5-hydroxytryptamine receptor 2A (HTR2A) small molecule antagonists, cell-based qHTS assay (AID 1963586). Note: nearly all actives have a fitted effect of over 45% in size. Put shortly: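 CHO cells stably expressing human HTR2A were plated for 18 h at 37 C, then loaded with calcium dye for 1 h. Compounds were preincubated 5 min at room temperature before DOI (4 nM solution) was added. Kinetic fluorescence was read for 3 min.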

Test [10] has the same target. Kind of test: 5-hydroxytryptamine receptor 2A (HTR2A) small molecule agonists, cell-based qHTS assay (AID 1963587). Note: nearly all actives have a fitted effect of over 30% in size. The gist of the method: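 HTR2A-CHO cells, plated 18 h at 37 C/5% CO2, dye-loaded 1 h at 37 C; compounds in DMSO added by pin tool (agonist mode). Intracellular calcium flux read as kinetic fluorescence on FDSS over 2 min at 1 s intervals.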
Test [11] addresses Muscarinic acetylcholine receptor M1 (Homo sapiens) (UniProt P11229). Kind of test: Cholinergic receptor muscarinic 1 (CHRM1) small molecule antagonists, cell-based qHTS assay (AID 1963588). Note: nearly all actives have a fitted effect of over 40% in size. The gist of the method:
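Compounds were tested at 15 concentrations in three independent runs. Dye-loaded CHRM1-CHO cells were exposed 5 min at room temperature before stimulation by acetylcholine added at 50nM. Intracellular calcium was read kinetically on FDSS for 3 min.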

Test [12] shares this target. Kind of test: Cholinergic receptor muscarinic 1 (CHRM1) small molecule agonists, cell-based qHTS assay (AID 1963589). Note: nearly all actives have a fitted effect of over 35% in size. The gist of the method: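 Cells were plated and incubated 18 h at 37 C/5% CO2, loaded with calcium dye for 1 h at 37 C, then treated with compounds in DMSO. Fluorescence was recorded kinetically at 1 sec intervals.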
Test [13] in a line: cAMP Responsive Elements (CRE) small molecule agonists, cell-based qHTS assay (AID 1963590). The gist of the method:
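Cells carrying a CRE-driven beta-lactamase reporter (HEK 293T) are seeded, incubated overnight (18 h), and treated with test compounds for 3 h at 37 C; reporter activity is then detected with a FRET substrate after 2 h at room temperature.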

Test [14] can be described thus: cAMP Responsive Elements (CRE) small molecule antagonists, cell-based qHTS assay (AID 1963591; active = well fitted inhibition curve with a large enough effect in the signal ratio in the repeat runs, not every such curve was filed as active; the % refers to the signal ratio). Put shortly: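 Cells (CRE-bla HEK 293T, DMEM with 10% dialyzed FBS and 25 mM HEPES) are seeded and incubated 18 h. Compounds are added with NKH477 agonist at 0.25 uM final for 3 h, then FRET substrate for 2 h.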
The target in test [15] is Beta-2 adrenergic receptor (Homo sapiens) (UniProt P07550). Kind of test: Adrenergic beta2 receptor (ADRB2) small molecule antagonists, cell-based qHTS assay (AID 1963592). Note: series mostly up to about 92 µM; nearly all actives have a fitted effect of over 50% in size. Put shortly:
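Assay format: CHO-ADRB2 cells, 18-20hr seeding at 37C/5% CO2, then compound plus 1nM isoproterenol agonist mix for 0.5hr RT. Homogeneous time-resolved fluorescence cAMP detection after 1hr, expressed as 665/615 nm ratio.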

Test [16] has as its target D(2) dopamine receptor (Homo sapiens) (UniProt P14416). Kind of test: Dopamine D2 receptor (DRD2) small molecule agonists, cell-based qHTS assay (AID 1963594). Note: nearly all actives have a fitted effect of over 35% in size. Put shortly:
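HEK293 cells stably expressing DRD2 were cultured 24 h at 37 C, then given Ro20-1724 (0.1 mM final) and compounds for 10 min at room temperature. NKH477 (200nM) was then added for 30 min. cAMP was read by HTRF.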

Test [17] has the same target. Kind of test: Dopamine D2 receptor (DRD2) small molecule antagonists, cell-based qHTS assay (AID 1963595; active = well fitted inhibition curve with a large enough effect in the signal ratio in the repeat runs, with a control signal flat; the % refers to the signal ratio). Put shortly: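 Stable D2 receptor HEK293 line, 24 h after seeding. Compound preincubated 10 min, then quinpirole (12 nM) with forskolin analogue NKH477 (200 nM), 30 min, room temperature. Detection by time-resolved FRET of cAMP.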
Test [18] concerns the target Beta-2 adrenergic receptor (Homo sapiens) (UniProt P07550). The test is described as follows: Adrenergic beta2 receptor (ADRB2) small molecule agonists, cell-based qHTS assay (AID 1963593).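 Note: CHO cells stably overexpressing human ADRB2.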 The gist of the method: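 CHO cells stably over-expressing ADRB2 were plated overnight at 37C, then dosed with compounds plus a stimulation mix containing 100uM IBMX and 25uM Ro-20-1724 for 0.5hr at room temperature. cAMP was measured by HTRF competition, 1hr.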

Test [19] can be described thus: p53 small molecule agonists, cell-based qHTS assay (AID 1963582; active = well fitted activation curve with a large enough effect in the signal ratio in the repeat runs, not every such curve was filed as active; the % refers to the signal ratio). Put shortly: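 Cells carrying a p53-responsive bla reporter are treated with test compounds for 16 h at 37 C; beta-lactamase activity is then detected with LiveBLAzer B/G FRET substrate after 2 h at room temperature.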

Muscarinic acetylcholine receptor M1 (Homo sapiens), sequence (P11229 whole entry, looked up): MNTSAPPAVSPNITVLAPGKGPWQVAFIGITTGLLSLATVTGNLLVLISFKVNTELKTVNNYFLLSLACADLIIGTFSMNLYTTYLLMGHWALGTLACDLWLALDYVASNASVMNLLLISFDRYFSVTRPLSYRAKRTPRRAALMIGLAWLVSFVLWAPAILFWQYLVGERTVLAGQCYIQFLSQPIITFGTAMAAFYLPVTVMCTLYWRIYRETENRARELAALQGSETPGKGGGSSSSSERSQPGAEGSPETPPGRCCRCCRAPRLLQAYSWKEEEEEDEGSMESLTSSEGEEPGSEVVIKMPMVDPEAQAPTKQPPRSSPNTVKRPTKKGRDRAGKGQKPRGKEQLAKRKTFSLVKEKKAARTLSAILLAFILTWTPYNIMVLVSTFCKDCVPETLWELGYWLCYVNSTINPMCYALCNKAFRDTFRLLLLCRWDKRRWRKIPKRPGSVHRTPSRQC
Beta-2 adrenergic receptor (Homo sapiens), sequence (P07550 whole entry, looked up): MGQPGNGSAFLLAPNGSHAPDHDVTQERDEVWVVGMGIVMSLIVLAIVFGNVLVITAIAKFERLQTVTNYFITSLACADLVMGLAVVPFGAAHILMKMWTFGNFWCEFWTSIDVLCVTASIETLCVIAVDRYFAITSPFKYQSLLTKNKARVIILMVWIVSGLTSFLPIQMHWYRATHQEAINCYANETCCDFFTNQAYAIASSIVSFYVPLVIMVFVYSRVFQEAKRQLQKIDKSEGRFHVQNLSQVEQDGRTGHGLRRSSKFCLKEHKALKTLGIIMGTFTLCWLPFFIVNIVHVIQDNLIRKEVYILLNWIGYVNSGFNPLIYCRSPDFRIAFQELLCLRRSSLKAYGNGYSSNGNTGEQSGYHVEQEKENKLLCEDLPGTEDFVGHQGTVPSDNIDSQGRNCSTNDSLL
KiSS-1 receptor (Homo sapiens), sequence (Q969F8 whole entry, looked up): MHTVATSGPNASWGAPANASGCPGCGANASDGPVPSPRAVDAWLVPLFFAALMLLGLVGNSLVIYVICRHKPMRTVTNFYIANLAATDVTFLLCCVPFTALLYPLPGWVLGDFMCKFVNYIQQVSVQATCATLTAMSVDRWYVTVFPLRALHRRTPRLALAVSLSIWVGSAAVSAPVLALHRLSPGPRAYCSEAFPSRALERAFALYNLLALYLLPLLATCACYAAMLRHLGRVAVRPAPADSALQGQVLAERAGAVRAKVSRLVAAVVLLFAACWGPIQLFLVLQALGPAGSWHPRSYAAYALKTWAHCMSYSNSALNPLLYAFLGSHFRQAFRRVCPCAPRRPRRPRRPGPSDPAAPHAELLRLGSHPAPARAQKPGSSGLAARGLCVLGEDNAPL
Gonadotropin-releasing hormone receptor (Homo sapiens), sequence (P30968 whole entry, looked up): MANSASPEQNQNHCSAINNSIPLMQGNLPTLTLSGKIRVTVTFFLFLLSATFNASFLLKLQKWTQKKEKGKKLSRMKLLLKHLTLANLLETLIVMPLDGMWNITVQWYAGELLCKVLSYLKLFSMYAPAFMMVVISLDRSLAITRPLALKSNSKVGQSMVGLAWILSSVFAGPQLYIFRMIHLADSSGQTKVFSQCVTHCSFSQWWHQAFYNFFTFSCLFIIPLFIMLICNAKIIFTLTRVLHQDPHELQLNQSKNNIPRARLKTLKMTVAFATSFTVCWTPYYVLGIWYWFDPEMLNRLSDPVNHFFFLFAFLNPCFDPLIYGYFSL
5-hydroxytryptamine receptor 2A (Homo sapiens), sequence (P28223 whole entry, looked up): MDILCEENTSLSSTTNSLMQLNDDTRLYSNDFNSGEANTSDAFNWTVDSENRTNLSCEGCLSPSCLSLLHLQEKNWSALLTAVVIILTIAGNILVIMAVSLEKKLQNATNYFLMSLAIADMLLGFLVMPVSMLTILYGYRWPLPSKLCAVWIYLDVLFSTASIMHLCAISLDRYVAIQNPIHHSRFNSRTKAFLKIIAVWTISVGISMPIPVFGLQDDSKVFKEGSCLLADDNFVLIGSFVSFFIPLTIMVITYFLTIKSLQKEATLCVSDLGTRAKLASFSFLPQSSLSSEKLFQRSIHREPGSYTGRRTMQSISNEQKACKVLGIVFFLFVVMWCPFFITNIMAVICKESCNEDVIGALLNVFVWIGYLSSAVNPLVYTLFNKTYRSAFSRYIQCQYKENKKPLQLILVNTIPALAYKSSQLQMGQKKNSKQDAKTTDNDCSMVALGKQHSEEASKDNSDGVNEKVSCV
D(2) dopamine receptor (Homo sapiens), sequence (P14416 whole entry, looked up): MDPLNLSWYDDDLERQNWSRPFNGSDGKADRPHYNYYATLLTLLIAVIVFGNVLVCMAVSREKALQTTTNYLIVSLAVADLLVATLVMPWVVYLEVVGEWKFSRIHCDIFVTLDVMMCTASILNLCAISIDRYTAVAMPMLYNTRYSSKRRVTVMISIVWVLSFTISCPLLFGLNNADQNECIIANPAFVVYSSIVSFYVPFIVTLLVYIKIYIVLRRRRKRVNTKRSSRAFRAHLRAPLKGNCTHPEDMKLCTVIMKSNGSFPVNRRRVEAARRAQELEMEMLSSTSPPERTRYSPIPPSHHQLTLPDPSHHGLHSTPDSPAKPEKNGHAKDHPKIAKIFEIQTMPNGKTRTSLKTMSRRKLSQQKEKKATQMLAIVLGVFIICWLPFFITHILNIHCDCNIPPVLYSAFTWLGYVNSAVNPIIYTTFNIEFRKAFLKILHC

`C=CC(Cl)CCl` (stereo not drawn): the Potency entry in test [1], in test [2], in [3], in test [4], in test [5] and in test [6] was “inactive” in each case. In addition, the Potency result in test [7], in test [8], in test [9], in test [10], in test [11] and in test [12] was “inactive” each time. Further, the Potency entry in [13], in test [14], in test [15], in test [16] and in test [17] was “inactive” each time.

`Cc1cc(Cl)ccc1N`: the Potency entry in test [1], in test [2], in test [3], in test [4], in [5] and in test [6] was “inactive” each time. Moreover, the Potency result in test [7], in [8], in [9], in test [10], in test [11] and in test [12] was “inactive” in each case. Also, the Potency entry in [13], in test [14], in test [15], in test [18], in test [16] and in test [17] was “inactive” throughout.

Take `[CH3][Sn]([CH3])([Cl])[Cl]`: the Potency entry in [1], in [3], in [4], in test [5], in test [6] and in test [7] was “inactive” in each case. Moreover, the Potency entry in test [8], in test [9], in [10], in [11], in [12] and in test [13] was “inactive” each time. Further, the Potency entry in test [14], in test [15], in test [16] and in [17] was “inactive” in each case. Also, the Potency in test [2] is 55.4 µM (active) and inactive.

As for `CCOP(=S)(OCC)O/N=C(\C#N)c1ccccc1`, the Potency entry in [1], in test [2], in test [3], in test [4], in test [5] and in test [6] was “inactive” throughout. Besides, the Potency entry in test [7], in test [8], in [19], in test [9], in test [10] and in [11] was “inactive” throughout. The Potency result in test [13], in [14], in [15], in [18], in test [16] and in [17] was “inactive” throughout.

As to `Clc1cccc(Cl)c1Cl`, the Potency result in [1], in test [2], in test [3], in test [4], in test [5] and in test [6] was “inactive” in each case. For the same molecule, the Potency entry in test [7], in test [8], in test [9], in test [10], in test [11] and in [12] was “inactive” throughout. Also, the Potency result in [13], in test [14], in test [15], in [18], in [16] and in test [17] was “inactive” throughout.

On to `CC(C)=C[C@@H]1[C@@H](C(=O)OCc2coc(Cc3ccccc3)c2)C1(C)C`, for which the Potency entry in test [1], in [2], in test [3], in [4], in [5] and in test [6] was “inactive” each time. Further, the Potency entry in test [7], in [8], in test [9], in [10], in test [11] and in [12] was “inactive” in each case. For the same molecule, the Potency entry in [13], in test [14], in [15], in [18], in test [16] and in test [17] was “inactive” in each case.

In the case of `CCCCN(CCCC)SN(C)C(=O)Oc1cccc2c1OC(C)(C)C2`, the Potency entry in test [1], in test [3], in test [4], in test [5], in test [6] and in test [7] was “inactive” throughout. For the same molecule, the Potency entry in [8], in [9], in [10], in [11], in test [12] and in test [14] was “inactive” each time. In addition, the Potency entry in test [15], in test [18], in test [16] and in test [17] was “inactive” throughout. In addition, in [2], the Potency is 24.7 µM (active) and 54.5 µM (active).
